Screening data (PubChem BioAssay)
RE007 growth inh – less growth of the S. pombe RE007 Vpr strain; Potency, µM (series often up to 92.2 µM), hits mostly inhibitors; hit rate 0.21% among 360,000; S. pombe RE007 Vpr strain, BacTiter-Glo ATP luminescence, 24 h; active = well fitted falling curve with a large enough effect; inconclusive = small, poorly fitted or top-dose-only effect; inactive = no such curve, though single readings can be large or run the other way; also: nearly all actives have a fitted effect of over 50% in size
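Fission yeast strain RE007, carrying one chromosomally integrated HIV-1 vpr copy, was seeded at OD 0.01 in PMG+AL medium with 23 nL pinned compound. After 24 h at 30 °C and 99% humidity, viability was read by BacTiter-Glo luminescence.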
Giardia FBPA inh – blocks Giardia fructose-bisphosphate aldolase activity; A8B2U2; purified Giardia FBPA; Potency, µM (highest dose often 59.6 µM), hits mostly inhibitors; hit rate 0.71% among 290,000; AID 2451; also: nearly all actives have a fitted effect of over 55% in size
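Giardia FBPA (40 nM reagent) was preincubated 10 min at RT with compound (up to 57.5 uM final), then substrate plus GAPDH/TPI/NAD/arsenate coupling system with diaphorase/resazurin was added; resorufin fluorescence (525/598 nm) was read after 20 min.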
AmpC inh detg – inhibitors of E. coli AmpC beta-lactamase with detergent. AmpC hydrolysis of nitrocefin, absorbance 480 nm, 0.01% Triton. hit rate 0.041% among 370,000. AID 485294. Potency, µM (top dose mostly 114 µM), most hits filed as inhibitors; also: nearly all actives have a fitted effect of over 25% in size
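20 mM phosphate pH 7.0 + 0.01% (detergent screen) or 0.0001% Triton X-100; 5.3 nM AmpC reagent; cpd preinc 15 min RT; nitrocefin (800 uM stock) to start; A480 q20 s × 4 min; Activity was normalised to no-enzyme and no-compound control wells.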
AmpC inh no detg – inhibitors of E. coli AmpC beta-lactamase without detergent; AmpC nitrocefin hydrolysis, absorbance 480 nm, 0.0001% Triton; P00811; hit rate 0.52% among 330,000; Potency, µM (highest dose often 57.1 µM), actives largely listed as inhibitors; also: nearly all actives have a fitted effect of over 20% in size
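AmpC (5.3 nM in the dispensed reagent) in 20 mM phosphate pH 7.0 with 0.01% (detergent screen) or 0.0001% Triton X-100 was preincubated with compounds for 15 min at room temperature. Nitrocefin was then added from an 800 uM solution, and hydrolysis was followed at 480 nm.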
LmPK inhibitor – blocks Leishmania mexicana pyruvate kinase activity | Q27686 | purified LmPK, Kinase-Glo ATP luminescence, 1 h | Potency, µM (series often up to 57.5 µM), hits mostly inhibitors | hit rate 0.37% among 290,000 | AID 1721
Target sequence (Q27686 whole entry, looked up): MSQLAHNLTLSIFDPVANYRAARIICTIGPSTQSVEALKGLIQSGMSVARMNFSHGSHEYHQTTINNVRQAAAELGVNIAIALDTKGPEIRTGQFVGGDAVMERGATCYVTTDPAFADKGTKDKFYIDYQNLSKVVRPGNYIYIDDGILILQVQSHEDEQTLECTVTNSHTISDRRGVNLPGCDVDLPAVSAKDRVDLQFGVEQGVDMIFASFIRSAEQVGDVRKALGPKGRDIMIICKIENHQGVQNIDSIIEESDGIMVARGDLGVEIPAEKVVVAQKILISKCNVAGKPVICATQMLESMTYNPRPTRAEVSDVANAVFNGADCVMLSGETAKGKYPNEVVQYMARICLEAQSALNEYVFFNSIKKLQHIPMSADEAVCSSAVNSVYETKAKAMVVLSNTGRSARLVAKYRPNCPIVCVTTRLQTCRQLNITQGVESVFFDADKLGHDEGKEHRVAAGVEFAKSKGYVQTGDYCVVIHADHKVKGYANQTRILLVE
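qHTS format; LmPK 0.1 nM; substrates PEP 0.5 mM and ADP 0.1 mM. One-hour room-temperature incubation, then coupled luciferase luminescence; 0.5 nM enzyme wells mark activation.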
Tb PYK inh – T. brucei pyruvate kinase inhibition | AID 624173 | TbPYK enzyme, Kinase-Glo Plus ATP luminescence, 45 min | Potency, µM (titrated, usually from 76.8 µM), most hits filed as inhibitors | hit rate 0.12% among 410,000 | Q57TT1; also: nearly all actives have a fitted effect of over 50% in size
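T. brucei PYK with substrate was exposed to pin-transferred compounds across a concentration series, then started with 130 uM ADP (final). After 45 min at room temperature, Kinase-Glo Plus luminescence was read, normalized and curve-fitted.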
A number is an active result; - = inactive; ? = inconclusive; . = no result given; [ ] = remark or other dose. Compounds with a hit are over-represented: about 1.4% of the library has one in this group of screens. Unless noted, calls follow the shape of the dose curve; as a rule, active = well fitted curve in the direction sought with a large enough effect; inconclusive = small, poorly fitted or top-dose-only effect, or another doubt; inactive = no such curve, though single readings can be large; an effect the other way counts as inactive or inconclusive.

SMILES	RE007 growth inh	Giardia FBPA inh	AmpC inh detg	AmpC inh no detg	LmPK inhibitor	Tb PYK inh
O=C(Nc1ccc2c(c1)OCO2)c1noc2c1CCCC2	5µM	-	-	-	-	-
Cc1ccc(-c2cn(S(=O)(=O)c3cccc4nsnc34)nc2N)cc1	-	-	-	.	-	-
CCn1ccc2c(OCC(=O)Nc3ccccc3C(F)(F)F)cccc2c1=O	.	.	-	.	.	-
Cc1c(Nc2ncnc3c2cnn3-c2ccccc2)c(=O)n(-c2ccccc2)n1C	-	-	-	0.14µM	-	-
S=C(Nc1ccc(Cl)cc1)Nc1cccc2cnccc12	-	1.6µM	-	-	-	-
COc1ccc(C)c2sc(NC(=O)C3=COCCO3)nc12	.	-	?	40µM	-	.
Cc1cc2nc(-c3ccc[nH]c3=O)[nH]c2cc1C	7.08µM	-	-	-	11.2µM	?
Cc1ccc(-c2csc(NC(=O)C3=COCCO3)n2)cc1	?	-	?	-	-	-
O=C(NN=C1CCCC1)c1n[nH]c2c1CCCC2	-	-	-	-	28µM	-
Cc1ccccc1NC(=O)CSc1nnc(-c2ccco2)c(-c2ccco2)n1	-	1.8µM	-	-	-	20µM
Cc1ccc(Cl)cc1NC1=C/C(=N\S(=O)(=O)c2cccs2)c2ccccc2C1=O	-	0.28µM	-	-	?	-
CCOC(=O)C1CCN(C(=O)c2nn(-c3ccc(C)cc3)c(=O)n(C)c2=O)CC1	.	.	-	.	.	-
COc1ccccc1C(=O)Nc1nc2ccccc2[nH]1	?	-	?	-	11µM	10µM
Cc1ccccc1NC(=O)c1ccc(F)c(S(=O)(=O)N(C)Cc2ccccc2)c1	.	.	-	.	.	-
O=c1c(N2CCN(c3cccc(Cl)c3)CC2)csc2ccccc12	.	.	-	.	.	-
c1ccc(Oc2nc(NC3CCCCC3)c3[nH]cnc3n2)cc1	.	16µM	.	.	.	.
CC(=O)Nc1ccc(NS(=O)(=O)c2ccccc2)c2ccccc12	-	-	-	-	-	-
COc1cc(C=C2C(=O)C=CC2=O)ccc1O	2µM	.	.	.	.	3.55µM
CSc1nnc(-c2ccco2)c(-c2ccco2)n1	-	3.5µM	-	-	-	?
CC(C)C(=O)NC(NC(=S)Nc1cccc2cccnc12)C(Cl)(Cl)Cl (stereo not drawn)	-	.	-	10µM	-	-
O=C(CSc1nc(-c2ccccc2)nc2c1Cc1ccccc1O2)Nc1ccc(C(=O)O)cc1	-	-	?	-	-	-
O=C(O)CSc1cc(NS(=O)(=O)c2ccc(Cl)cc2)c2ccccc2c1O	?	3.98µM	-	-	?	?
Cc1c(/C=C(\C#N)C(=O)Nc2cccc(Cl)c2)c2ccccc2n1Cc1ccccc1	.	.	-	.	.	-
Cc1ccc(S(=O)(=O)c2cn(C)c3cc(N4CCCCCC4)c(F)cc3c2=O)cc1	.	.	-	.	.	-
O=C(O)c1ccccc1NS(=O)(=O)c1cccc(-n2sc3ccccc3c2=O)c1	-	?	?	-	-	5µM
SMILES	RE007 growth inh	Giardia FBPA inh	AmpC inh detg	AmpC inh no detg	LmPK inhibitor	Tb PYK inh
c1ccc(-c2nnc(NC3=NCCC3)o2)cc1	-	-	-	-	20µM	-
Clc1cccc(CSc2nnc(C3CCNCC3)o2)c1	.	.	-	.	.	-
CCOc1ccc(OCc2cccc(C(=O)O)c2)cc1	?	-	-	-	6.3µM	?
Cc1ccc(SCC(c2ccccc2)N2CCN(CC(C)C)CCC2=O)cc1 (stereo not drawn)	.	-	.	.	.	.
O=C1c2ccccc2C(=O)C1c1nccc2ccccc12	-	-	-	-	-	-
CN(C)S(=O)(=O)c1ccc(C(=O)OCn2nnc3ccccc3c2=O)cc1	-	-	-	10µM	-	-
CCCN(C(=O)c1cc2c(=O)oc3ccccc3c2s1)c1ccccc1C	.	.	-	.	.	-
COc1cc(SC)ccc1C(=O)Nc1nc2ccccc2[nH]1	4µM	-	?	-	-	?
COc1cc(NC(=O)c2cc(-c3cccc(OC)c3)n[nH]2)cc(OC)c1	.	.	-	.	.	-
Cc1cccc(-n2ncc3c(N4CCOCC4)ncnc32)c1	-	-	-	-	25µM	-
N#CC1=C2SCN(c3ccccc3)CN2C(=O)CC1c1c(Cl)cccc1Cl (stereo not drawn)	-	?	-	28µM	-	2.5µM
CCOC(=O)N1CCN(c2c(F)cc3[nH]c(=S)[nH]c3c2Br)CC1	-	-	-	28µM	-	-
COc1cc(OC)cc(-c2n[nH]c(=S)n2-c2ccc3c(c2)OCCO3)c1	-	-	-	-	-	2.51µM
CN(C(=S)Nc1ccc(Oc2ccccc2)cc1)c1ccc(O)cc1	-	1.4µM	-	-	-	-
CCOC(=O)N1CCN(c2cc3[nH]c(=S)[nH]c3cc2F)CC1	-	-	?	-	-	-
CSc1cccc(NC(=O)c2cnn(-c3ccc(F)cc3)c2-n2cccc2)c1	.	.	-	.	.	-
Cc1onc(-c2ccccc2)c1C(=O)N[C@@H]1C(=O)N2[C@@H](C(=O)O)C(C)(C)S[C@@H]12	.	.	.	.	.	-
Cc1nn(C)c(=O)n1-c1ccc(OCc2ccccc2)cc1	-	-	-	-	14µM	-
Cc1c(-c2ccccc2)n[nH]c1C(=O)NN	-	-	-	-	-	-
Cc1cccc(NC(=S)N/N=C2/CCCCc3ccccc32)c1	-	-	-	32µM	-	-
O=C(NCc1ccccc1)C1CCN(S(=O)(=O)c2ccc3c(c2)CCCN3C(=O)C2CCC2)CC1	.	.	-	.	.	-
CN1CCN(S(=O)(=O)c2ccc3ccccc3c2)CC1	-	-	-	-	-	-
O=c1c(Cl)c(N2CCCCC2)cnn1-c1nc2ccccc2[nH]1	-	-	-	-	14µM	?
CN(C)c1ccc(/C=C/c2ccc3ccccc3n2)cc1	?	-	-	-	?	?
c1ccc(-c2noc(-c3ccc4ccccc4c3)n2)nc1	?	-	-	-	6.3µM	-
O=C1CSC2(C(=O)N(Cc3ccccc3F)c3ccccc32)N1c1cccc(C(F)(F)F)c1 (stereo not drawn)	.	.	-	.	.	-
N#C/C(=C\c1ccccn1)c1nc2ccccc2s1	?	-	-	-	-	-
COC(=O)C1=C(C)NC(=O)/C1=C\c1cc(C)n(-c2ccccc2F)c1C	-	?	-	-	-	-
CC(C)Cn1c2c(c(O)c(C(=O)Nc3ncccc3O)c1=O)CCCC2	-	7.92µM	-	-	-	-
